Measurements from PubChem BioAssay AID1209 (Sanford-Burnham Center for Chemical Genomics, 2008).
Screen size: about 190,000 compounds; about 810 (0.43%) were called active. This is one part of a sample in which actives are shown more often than they occur. Rule as the data show it: active = inhibition above about 50%; inactive = the rest.

Target: Mannose-6-phosphate isomerase (Homo sapiens) (UniProt P34949)
Assay: MPI enzyme activity inhibition – biochemical, fluorescence intensity, coupled assay, primary screen (AID 1209);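 also: plate controls were DMSO vehicle for no effect and wells lacking substrate for full effect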
Conditions: purified PMI enzyme, at 20 µM, active compounds read high

Sequence of Mannose-6-phosphate isomerase (Homo sapiens) (P34949 whole entry, looked up): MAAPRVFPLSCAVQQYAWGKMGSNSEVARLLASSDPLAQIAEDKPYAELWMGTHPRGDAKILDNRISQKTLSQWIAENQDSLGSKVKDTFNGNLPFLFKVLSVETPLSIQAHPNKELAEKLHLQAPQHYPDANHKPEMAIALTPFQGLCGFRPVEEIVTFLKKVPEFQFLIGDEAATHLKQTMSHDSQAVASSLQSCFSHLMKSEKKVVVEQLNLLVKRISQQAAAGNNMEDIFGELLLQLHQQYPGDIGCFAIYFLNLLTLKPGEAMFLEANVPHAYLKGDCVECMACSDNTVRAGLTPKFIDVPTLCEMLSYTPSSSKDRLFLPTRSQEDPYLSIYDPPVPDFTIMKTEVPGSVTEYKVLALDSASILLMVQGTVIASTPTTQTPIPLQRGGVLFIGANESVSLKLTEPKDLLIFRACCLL

Compound | inhibition
CC1CCc2c(sc(NC(=O)Cn3nc(C(F)(F)F)c4c3CCCCC4)c2C#N)C1 (centres undefined) | -0.9% (inactive)
O=[N+]([O-])c1ccccc1NC(=S)N/N=C/c1ccc(O)c(O)c1 | 54.1% (active)
COc1ccc(S(=O)(=O)NC(CC(=O)NCCc2ccc(OC)c(OC)c2)C(C)C)cc1 (centres undefined) | -5% (inactive)
COCCn1c(=O)[nH]c2cc(C(=O)NCCc3ccc(S(N)(=O)=O)cc3)ccc2c1=O | -4.1% (inactive)
O=S(=O)(c1ccc(Cl)cc1)c1cnc2ccccc2n1 | -6.4% (inactive)
O=C(NCc1cccnc1)c1ccc(COc2ccc3c(c2)CCC3)o1 | 11% (inactive)
CN1C(=O)/C(=C/c2ccc(-c3ccccc3[N+](=O)[O-])o2)SC1=Nc1ccc(Cl)c(C(=O)O)c1 | 3% (inactive)
O=C(Oc1ccc(C(=S)N2CCOCC2)cc1)c1ccccc1 | 3.3% (inactive)
O=C(COc1cccc2cccnc12)Nc1ccccc1 | -7.8% (inactive)
CN1CCc2cccc3c2[C@@H]1Cc1ccc(O)c(O)c1-3 | 64.3% (active)
COc1cccc(C(=O)COc2ccc3ccc(=O)oc3c2)c1 | -1.6% (inactive)
Cc1oc2c(c1C(=O)c1ccccc1)C(=O)C(=O)c1ccccc1-2 | 73.6% (active)
Clc1ccc(N/N=C/c2ccncc2)cc1Cl | 5.3% (inactive)
Cc1cc([N+](=O)[O-])cnc1Sc1nccn1C | -29.4% (inactive)
CS(=O)(=O)N(CC(=O)NC1CC1)c1cccc(F)c1 | 6.9% (inactive)
CN(CCO)c1nc(N)c2c(N)nc3c(c2c1C#N)CC(=O)N3C1CCCC1 | 64% (active)
Oc1ccc(/C=N/N=C(c2ccccc2)c2ccccc2)c(O)c1O | 67.9% (active)
Cc1oc2c(O)c(O)ccc2c(=O)c1-c1cnn(-c2ccccc2)c1 | 79.5% (active)
Cc1ccc(N=c2sc(C)c(C)n2C)cc1 | -13% (inactive)
CCOC(=O)c1c(N)sc2c1CCCC2 | 5.6% (inactive)
CCCCCc1nc2c(=O)[nH]c3ccccc3c2o1 | 102% (active)
Cc1nc2c(C(=O)NCCc3ccccc3Cl)c[nH]n2c(=O)c1Cl | 2.9% (inactive)
CCc1ccc(C(=O)COC(=O)CCc2nc3ccccc3c(=O)[nH]2)cc1 | -28.6% (inactive)
Cc1sc(NC(=O)c2cc(-c3ccccc3)nc3ccccc23)c(C(N)=O)c1C | 17% (inactive)
COC(=O)c1ccc(-c2nc(-c3ccc(Br)o3)no2)cc1 | 10.6% (inactive)

Compound | inhibition
COc1ccccc1/C=N/NC(=O)COCC(=O)N/N=C/c1ccccc1OC | 12.7% (inactive)
COCc1c(C#N)c(NCCc2ccccc2)nc(C)c1[N+](=O)[O-] | 11.3% (inactive)
O=C(COC(=O)C(Cc1ccccc1)NC(=O)c1ccc(Cl)cc1)c1ccc(Cl)cc1 (centres undefined) | 111% (active)
COc1ccc(CNS(=O)(=O)c2cccc(S(=O)(=O)N3CCOCC3)c2)cc1 | 6.7% (inactive)
Cc1cccc(-n2nnnc2SCC(=O)c2cc(C)n(Cc3ccco3)c2C)c1 | -2.6% (inactive)
FC(F)(F)c1ccccc1NC(=S)Nc1cccc2cnccc12 | 5.4% (inactive)
COC(=O)c1ccc(Sc2ccc(C)cc2)c(N)c1 | 55% (active)
CN(C)S(=O)(=O)c1cccc(C(=O)NCCc2ccccc2)c1 | 3.3% (inactive)
CCOC(=O)CC1C(=O)NCCN1C(=O)c1c(F)cccc1F (centres undefined) | 50.5% (active)
CC(C)c1ccc(CN2CC(C(=O)O)CC2=O)cc1 (centres undefined) | -7% (inactive)
Cc1c(Nc2cc(N3CCCC(C)C3)c3nonc3c2[N+](=O)[O-])c(=O)n(-c2ccccc2)n1C (centres undefined) | 45.8% (inactive)
COc1cccc(CNCCN2CCOCC2)c1OC | 0.5% (inactive)
CCC(=O)Nc1cc2nn(-c3ccc(C)cc3)nc2cc1C | -2.8% (inactive)
Cc1cc(C(=O)Nc2ccc(N3CCOCC3)cc2)c2ccccc2n1 | 6.1% (inactive)
C/C(=N\NC(=O)c1ccc([N+](=O)[O-])cc1)c1c(O)cc(C)oc1=O | -40.7% (inactive)
COC(=O)c1ccc(C2C(Oc3ccc(OC)cc3)C(=O)N2CCc2ccc(OC)c(OC)c2)cc1 (centres undefined) | 52% (active)
CC(=O)Nc1ccc(/C(C)=N/NC(=O)c2ccccc2Cl)cc1 | 5.1% (inactive)
CC(C)(C)C(=O)CSc1nc2c(c(-c3cccs3)c1C#N)CCC2 | -25.9% (inactive)
C=CCOc1c(Cl)cc(CNc2ccc3[nH]c(=O)[nH]c3c2)cc1OC | 26.3% (inactive)
CCOc1ccc(NS(=O)(=O)c2ccc(NC(=S)NC(C)=O)cc2)cc1 | 4.1% (inactive)
CN(C)/N=C/c1c(O)ccc2ccccc12 | 31.9% (inactive)
CC(C)CC(C(=O)NC1CCCC1)N(Cc1cccs1)C(=O)c1snc(C(N)=O)c1N (centres undefined) | 13% (inactive)
[O-][N+]1=c2ccc(Nc3ccccc3)cc2=NC12CCCCC2 | 79.7% (active)
COc1ccc([C@@H]2C[C@H]3CN(c4ccccc4)C(=O)[C@]34CCCN24)c(OC)c1OC | -8.3% (inactive)
O=c1[nH]c2ccccc2n2cnnc12 | -5.1% (inactive)

Compound | inhibition
Cn1cc(CNCc2cnc3ccccn23)c(-c2ccc(Oc3ccccc3)cc2)n1 | 4.9% (inactive)
CC(=O)SC(C[N+](=O)[O-])c1cn(C(C)=O)c2ccccc12 (centres undefined) | 63.1% (active)
COc1cccc(C(c2sc3nc(C)nn3c2O)N2CCC3(CC2)OCCO3)c1 (centres undefined) | 5.1% (inactive)
Cc1cccc(-n2nnc(C(=O)NCc3ccco3)c2N)c1 | -18.8% (inactive)
CCOC(=O)NC(=O)/C(C#N)=C\c1ccccc1 | 52.6% (active)
CCN(c1ccccc1)S(=O)(=O)c1ccc(OC)c(NC(=O)CNC)c1 | 7.5% (inactive)
CN(C)c1ccc(/C=N/NC(=S)NCc2ccco2)cc1 | -8% (inactive)
Cc1ccc(N2C(=O)NC(C(F)(F)F)(C(F)(F)F)C3=C2CC(C)(C)CC3=O)cc1 | 2.1% (inactive)
O=c1c2ccccc2sn1-c1cc(S(=O)(=O)N2CCOCC2)ccc1N1CCCC1 | 92.7% (active)
COC(=O)C1=C(C(=O)OC)SC2(S1)C(C(=O)OC)=C(C(=O)OC)SC1=C2c2cc(C)ccc2NC1(C)C | 57% (active)
O=c1/c(=C/c2ccccn2)sc2nc3ccccc3n12 | -21.7% (inactive)
COc1ccccc1NS(=O)(=O)c1cc(NC(=O)Nc2ccccc2)ccc1N1CCCCC1 | 14.8% (inactive)
O=C(Oc1ccc(-c2cnc3ccccc3n2)cc1)c1ccco1 | 0.2% (inactive)
CCOC(=O)CSc1nc2ccccc2c(=O)n1CC1COc2ccccc2O1 (centres undefined) | -3.8% (inactive)
O=C(c1ccc(C(=O)N2CCCc3ccccc32)s1)N1CCCc2ccccc21 | -2.1% (inactive)
Nn1c(COc2ccc(Cl)cc2)nc2ccccc2c1=O | -0.6% (inactive)
Cc1c(C(=O)O)c(C(=O)O)nc2ccc(N3CCOCC3)cc12 | 56.4% (active)
Cc1sc(NC(=O)CCl)c(C(=O)c2ccccc2)c1C | 23.2% (inactive)
O=C(NCCc1c[nH]c2ccccc12)C(=O)NCC1OCCCN1S(=O)(=O)c1cccs1 (centres undefined) | 5.3% (inactive)
O=C(NCc1ccco1)c1cccc(Nc2nc3ccc(Br)cc3[nH]2)c1 | 22% (inactive)
COCCNC(=S)Nc1cc(S(=O)(=O)N2CCOCC2)ccc1N1CCCCC1 | 63.1% (active)
COc1ccc(C2CC(C(F)(F)F)n3nc(C(=O)NCCCn4ccnc4)cc3N2)cc1OC (centres undefined) | 41.3% (inactive)
Cc1c(Br)c([N+](=O)[O-])nn1CC(=O)NCc1ccccc1 | 1.2% (inactive)
O=S(=O)(c1ccc(NC(=S)NCc2ccco2)cc1)N1CCCC1 | 8.9% (inactive)
O=S(=O)(Nc1cc(Sc2cccc3cccnc23)c(O)c2ccccc12)c1ccccc1 | 9.2% (inactive)

Compound | inhibition
O=C(O)Cc1c(C(=O)O)nnn1-c1cccc(C(F)(F)F)c1 | -2.9% (inactive)
COC(=O)c1ccc(NC(=O)CSc2n[nH]c(-c3ccncc3)n2)cc1 | 11.1% (inactive)
CCOC(=O)Cc1csc(SCn2nnc3ccccc3c2=O)n1 | 1.9% (inactive)
OC1(c2ccc(F)cc2)CCN(Cc2ccccc2)C1 (centres undefined) | -8.8% (inactive)
CCN(CC)c1cc(NCCO)c([N+](=O)[O-])c2nonc12 | 37.9% (inactive)
COC(=O)Nc1ccc(S(=O)(=O)Nc2cnc3ccccc3n2)cc1 | -10.9% (inactive)
Cc1ccc(NC(=O)CSc2nnc(C)c(=O)n2N)c(C)c1 | 76.6% (active)
CC(C(=O)Nc1ncccn1)(c1ccccc1)c1ccccc1 | 0.1% (inactive)
Cc1cccc(-n2c3nc(=O)[nH]c(=O)c-3cc3c(C)nn(-c4ccccc4)c32)c1 | 6.4% (inactive)
COC(=O)c1sccc1NC(=O)CSc1ccccc1N | 12.4% (inactive)
O=C(/C=C/c1c(Cl)cccc1Cl)NCCc1ccccc1 | -10% (inactive)
CN(C)Cc1c(O)ccc2c3c(c(=O)oc12)CCCCC3 | -0.4% (inactive)
CCOc1cc(CNc2ccc3[nH]c(=O)[nH]c3c2)ccc1OCC(=O)NC(C)(C)C | 75% (active)
Nc1cc(C(=O)OCC(=O)NCc2ccco2)ccc1Cl | -6.8% (inactive)
COc1ccc2ccccc2c1C1CC(=O)N2CN(Cc3ccco3)CSC2=C1C#N (centres undefined) | 46.4% (inactive)
Oc1c(C(Nc2ccccn2)c2ccccn2)ccc2cccnc12 (centres undefined) | 6.9% (inactive)
Oc1ccc(COCc2ccccc2)c2cccnc12 | 46.1% (inactive)
CC[n+]1ccc(/C=C2\Sc3ccccc3N2CCCS(=O)(=O)[O-])c2ccccc21 | 8.2% (inactive)
C=CCn1c(SCC(=O)NC2CCS(=O)(=O)C2)nc2sc(CC)cc2c1=O (centres undefined) | -1.4% (inactive)
OC(CNCc1ccccc1)Cn1ccc2ccccc21 (centres undefined) | -1.3% (inactive)
CCNc1nc(NCC)nc(N/N=C/c2ccc(Br)cc2)n1 | -0.7% (inactive)
O=S(=O)(Nc1cc(Sc2ncn[nH]2)c(O)c2ccccc12)c1ccccc1 | 99.3% (active)
Cn1nnnc1SCc1ccc(C(=O)Nc2ccccc2F)cc1 | 9% (inactive)
COc1cc(C2CC(=O)N3CN(Cc4ccccc4)CSC3=C2C#N)ccc1OCc1ccccc1 (centres undefined) | 45.4% (inactive)
